Measured values taken from PubChem BioAssay (Tox21).
Results filed as inconclusive are left out. The source holds several records for some structures; these can differ, active in one and inactive in another. Active and inactive are the calls of the source. Unless noted, calls come from the whole dose curve; as a rule, active = well fitted curve in the direction sought with a large enough effect in the repeat runs; inconclusive = weak or mixed curves; inactive = no such curve, though single readings can be large; an effect the other way counts as inactive or inconclusive.

What was measured:
[1] = qHTS assay to identify small molecule antagonists of the thyroid receptor (TR) signaling pathway (AID 743065); note: series mostly up to about 70 µM; nearly all actives have a fitted effect of over 55% in size
Method in brief: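 GH3.TRE-Luc rat pituitary cells carrying two TR response elements driving luciferase were plated for 4 h, given compound plus 1 nM T3 (final), and incubated 23.5 h at 37 C. ONE-Glo luminescence measured reporter inhibition; CellTiter-Fluor fluorescence tracked cytotoxicity.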

[2] = tested on: thyroid hormone receptor (rat, GH3 cells); assay: qHTS assay to identify small molecule agonists of the thyroid receptor (TR) signaling pathway (AID 743066; calls by dose curve)
[3] = qHTS assay to identify small molecule antagonists of the estrogen receptor alpha (ER-alpha) signaling pathway - cell viability counter screen (AID 743074; calls by dose curve; note: nearly all actives have a fitted effect of over 45% in size)
[4] = molecular target: Estrogen receptor (Homo sapiens) (UniProt P03372); assay: qHTS assay to identify small molecule agonists of the estrogen receptor alpha (ER-alpha) signaling pathway (AID 743075; calls by dose curve)
Chain of Estrogen receptor (Homo sapiens) (P03372 whole entry, looked up): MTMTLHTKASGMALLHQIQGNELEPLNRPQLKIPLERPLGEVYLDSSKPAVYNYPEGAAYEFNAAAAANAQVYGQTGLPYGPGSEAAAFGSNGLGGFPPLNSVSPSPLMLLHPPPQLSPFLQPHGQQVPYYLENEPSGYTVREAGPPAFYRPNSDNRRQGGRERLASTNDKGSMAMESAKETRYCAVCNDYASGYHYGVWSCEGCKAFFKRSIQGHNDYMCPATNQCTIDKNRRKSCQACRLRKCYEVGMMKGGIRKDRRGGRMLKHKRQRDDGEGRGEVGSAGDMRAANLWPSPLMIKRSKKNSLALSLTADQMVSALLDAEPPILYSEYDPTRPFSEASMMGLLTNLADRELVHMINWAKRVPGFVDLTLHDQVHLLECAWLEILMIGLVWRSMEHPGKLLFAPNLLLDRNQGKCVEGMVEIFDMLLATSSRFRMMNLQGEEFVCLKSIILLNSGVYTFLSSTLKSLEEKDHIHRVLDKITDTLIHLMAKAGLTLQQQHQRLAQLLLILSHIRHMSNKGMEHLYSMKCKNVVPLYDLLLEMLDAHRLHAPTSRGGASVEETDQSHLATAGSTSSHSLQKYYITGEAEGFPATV

[5] = molecular target: Estrogen receptor (Homo sapiens) (UniProt P03372); assay: qHTS assay to identify small molecule agonists of the estrogen receptor alpha (ER-alpha) signaling pathway using the BG1 cell line (AID 743079); note: nearly all actives have a fitted effect of over 20% in size; note: potency is the fitted concentration of half-maximal effect
[6] = qHTS assay to identify small molecule antagonists of the estrogen receptor alpha (ER-alpha) signaling pathway using the BG1 cell line (AID 743080; calls by dose curve;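 note: BG1 cells stimulated with 17beta-estradiol alongside compound; nearly all actives have a fitted effect of over 25% in size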; note: potency is the fitted concentration of half-maximal effect; for activity change, negative = inhibition: series mostly up to about 70 µM)
Method in brief: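 BG1Luc4E2, endogenous ER-alpha, 4xERE-luc; 5 d charcoal-stripped FBS, phenol red free; 24 h plating; cpd + 17beta-estradiol 21.5 h, 37 C/5% CO2; CellTiter-Fluor viability 30 min, then ONE-Glo luciferase 30 min RT.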

[7] = qHTS assay to identify small molecule antagonists of the estrogen receptor alpha (ER-alpha) signaling pathway using the BG1 cell line - cell viability counter screen (AID 743081);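 note: compound given together with 17beta-estradiol as the ER stimulus; series mostly up to about 70 µM; nearly all actives have a fitted effect of over 45% in size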
[8] = molecular target: Aromatase (Homo sapiens) (UniProt P11511); assay: qHTS assay to identify aromatase inhibitors (AID 743083); note: series mostly up to about 70 µM; nearly all actives have a fitted effect of over 55% in size
Chain of Aromatase (Homo sapiens) (P11511 whole entry, looked up): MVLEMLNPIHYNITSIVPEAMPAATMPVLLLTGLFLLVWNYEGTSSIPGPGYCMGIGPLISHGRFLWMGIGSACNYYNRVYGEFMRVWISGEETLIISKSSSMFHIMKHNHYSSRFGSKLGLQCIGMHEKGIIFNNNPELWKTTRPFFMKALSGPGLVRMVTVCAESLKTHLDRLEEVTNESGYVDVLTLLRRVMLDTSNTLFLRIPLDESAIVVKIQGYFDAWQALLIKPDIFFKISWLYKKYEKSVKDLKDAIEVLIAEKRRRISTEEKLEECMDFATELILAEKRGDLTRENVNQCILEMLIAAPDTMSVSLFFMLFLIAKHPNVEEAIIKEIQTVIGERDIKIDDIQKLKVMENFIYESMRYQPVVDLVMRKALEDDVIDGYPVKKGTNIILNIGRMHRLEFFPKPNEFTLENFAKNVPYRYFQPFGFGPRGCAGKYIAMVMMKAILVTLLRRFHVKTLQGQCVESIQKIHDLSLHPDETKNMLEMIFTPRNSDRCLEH

[9] = qHTS assay to identify aromatase inhibitors - cell viability counter screen (AID 743084);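 note: cells stimulated with testosterone during compound exposure; nearly all actives have a fitted effect of over 55% in size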
[10] = molecular target: Estrogen receptor (Homo sapiens) (UniProt P03372); assay: qHTS assay to identify small molecule antagonists of the estrogen receptor alpha (ER-alpha) signaling pathway (AID 743069; active = well fitted curve in the direction sought with a large enough effect in the signal ratio in the repeat runs, not every such curve was filed as active; the % refers to the signal ratio)
Method in brief: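 HEK293 cells stably carrying an ER-alpha-UAS-bla beta-lactamase reporter were pre-cultured overnight in 2% charcoal-stripped FBS medium. Test compounds in DMSO were added together with 17beta-estradiol for 18 hr at 37C. Read-out was fluorescence after 2 hr with LiveBLAzer B/G FRET substrate at room temperature.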
% is set by controls: 0 for no effect and ±100 for the full control effect.

N[C@H]1C(O)O[C@H](CO)[C@@H](O)[C@@H]1O (some centres undefined)
active: Potency [5] 0.531 µM
inactive: Potency [1] | Potency [2] | Potency [3] | Potency [4] | Potency [6] | outcome [7] | Potency [8] | outcome [9]

CCOC(=O)[C@H](CCc1ccccc1)N[C@H]1CS[C@H](c2cccs2)CN(CC(=O)O)C1=O
inactive: Potency [1] | Potency [2] | Potency [3] | Potency [4] | Potency [5] | Potency [6] | outcome [7] | Potency [8] | outcome [9]

O=P(O)(O)C(O)(Cc1cccnc1)P(=O)(O)O
inactive: Potency [1] | Potency [2] | Potency [3] | Potency [4] | Potency [5] | Potency [6] | outcome [7] | Potency [8] | outcome [9]

C/C(=N\O)c1ccc(OCC(=O)N2CCCCC2)cc1
inactive: Potency [1] | Potency [2] | outcome [10] | Potency [4] | outcome [7] | Potency [8] | outcome [9]
active: Potency [5] 4.22 µM

CC(C)CC(O)Cc1ccccc1 (centres undefined)
inactive: Potency [1] | Potency [2] | outcome [10] | Potency [3] | Potency [4] | Potency [6] | outcome [7] | Potency [8]

NS(=O)(=O)c1cc2c(cc1C(F)(F)F)NCNS2(=O)=O
inactive: Potency [1] | Potency [2] | outcome [10] | Potency [3] | Potency [4] | Potency [5] | Potency [6] | outcome [7] | Potency [8] | outcome [9]

Cc1cccc(N)n1
inactive: Potency [1] | Potency [2] | Potency [3] | Potency [4] | Potency [5] | Potency [6] | outcome [7] | Potency [8] | outcome [9]

NCC1CCC(C(=O)Oc2ccc(CCC(=O)O)cc2)CC1 (centres undefined)
inactive: Potency [1] | Potency [2] | outcome [10] | Potency [3] | Potency [4] | outcome [7] | outcome [9]
active: Potency [6] 26.6 µM

Cc1ccc(OC(=O)CC(C)C)cc1
inactive: Potency [1] | Potency [2] | Potency [3] | Potency [4] | Potency [5] | Potency [6] | outcome [7] | Potency [8] | outcome [9]

CCc1ccc(CC)cc1
inactive: Potency [1] | Potency [2] | Potency [3] | Potency [4] | Potency [5] | Potency [6] | outcome [7] | Potency [8]

N#CC1(N)CCCCC1
inactive: Potency [1] | Potency [2] | Potency [3] | Potency [4] | Potency [5] | Potency [6] | outcome [7] | Potency [8]

CC(=O)OC1CCC(C(C)(C)C)CC1 (centres undefined)
inactive: Potency [1] | Potency [2] | Potency [3] | Potency [4] | Potency [5] | Potency [6] | outcome [7] | Potency [8] | outcome [9]

Nc1nc(Cl)cc(Cl)n1
inactive: Potency [1] | Potency [2] | outcome [10] | Potency [4] | Potency [5] | Potency [6] | outcome [7] | Potency [8] | outcome [9]

CCCc1ccc(O)c(OC)c1
inactive: Potency [1] | Potency [2] | Potency [3] | Potency [4] | Potency [5] | Potency [6] | outcome [7] | Potency [8] | outcome [9]

N=C(N)S(=O)O
inactive: Potency [1] | Potency [2] | Potency [3] | Potency [4] | Potency [5] | Potency [6] | outcome [7] | Potency [8] | outcome [9]

C=CC(=O)OCC[N+](C)(C)C
inactive: Potency [1] | Potency [2] | outcome [10] | Potency [4] | Potency [5] | Potency [6] | outcome [7] | Potency [8] | outcome [9]

COCc1nnc(-c2ccc[n+]([O-])c2)n1-c1c(Cl)c(Cl)cc2[nH]c(=O)c(=O)[nH]c12
inactive: Potency [1] | Potency [2] | outcome [10] | Potency [3] | Potency [4] | Potency [6] | outcome [7] | Potency [8] | outcome [9]

CCCCOCCCC
inactive: Potency [1] | Potency [2] | Potency [3] | Potency [4] | Potency [5] | Potency [6] | outcome [7] | Potency [8] | outcome [9]

Cc1ccc2cccnc2c1
inactive: Potency [1] | Potency [2] | Potency [3] | Potency [4] | Potency [5] | Potency [6] | outcome [7] | Potency [8] | outcome [9]

CC(=O)Nc1ccc(OCCOCCOc2ccc(NC(C)=O)cc2)cc1
inactive: Potency [1] | Potency [2] | Potency [3] | Potency [4] | Potency [5] | Potency [6] | outcome [7] | Potency [8] | outcome [9]

Cc1ccc(NC(N)=O)cc1
inactive: Potency [1] | Potency [2] | Potency [3] | Potency [4] | Potency [5] | Potency [6] | outcome [7] | Potency [8] | outcome [9]

C[C@@H]1NC(=O)[C@@H](N)CNC(=O)[C@H](C2CCNC(N)=N2)NC(=O)/C(=C/NC(N)=O)NC(=O)[C@H](CNC(=O)C[C@@H](N)CCCN)NC1=O (some centres undefined)
29.8 µM (active) and inactive: Potency [5]
inactive: Potency [1] | Potency [2] | Potency [3] | Potency [4] | Potency [6] | outcome [7] | Potency [8] | outcome [9]

C=CCOC(=O)CCCCCCCC
inactive: Potency [1] | Potency [2] | outcome [10] | Potency [3] | Potency [4] | Potency [5] | Potency [6] | outcome [7] | Potency [8] | outcome [9]

CC(C)(C)c1ccc(N)cc1
inactive: Potency [1] | Potency [2] | outcome [10] | Potency [3] | Potency [4] | Potency [6] | outcome [7] | Potency [8] | outcome [9]

CCCCCCCCCCCCCCCCN(C)C
inactive: activity, negative = inhibition [1] 0.216% [at 8.44 µM] | activation [2] 0.259% [at 8.08 µM] | activity, negative = cytotoxicity [3] -9.33% [at 6.72 µM] | activation [4] -5.38% [at 6.71 µM] | activation [5] -2.47% [at 8.47 µM] | activity change, negative = inhibition [6] -1.23% [at 8.47 µM] | activity change, negative = cytotoxicity [7] -2.87% [at 8.47 µM] | activity, negative = inhibition [8] 3.06% [at 8.47 µM] | activity change, negative = cytotoxicity [9] 0.21% [at 8.47 µM]

Cc1ccc(O)c([N+](=O)[O-])c1
inactive: Potency [1] | Potency [2] | Potency [3] | Potency [4] | Potency [5] | Potency [6] | outcome [7] | Potency [8] | outcome [9]

CCN1CCN(C(=O)N[C@@H](C(=O)N[C@@H]2C(=O)N3[C@@H]2SC(C)(C)[C@H]3C(=O)O)c2ccccc2)C(=O)C1=O
inactive: Potency [1] | Potency [2] | outcome [10] | Potency [4] | Potency [5] | Potency [6] | outcome [7] | Potency [8] | outcome [9]

CCCC(=O)CC
inactive: Potency [1] | Potency [2] | Potency [3] | Potency [4] | Potency [6] | outcome [7] | Potency [8] | outcome [9]
active: Potency [5] 28.1 µM
